From PubChem BioAssay
Most compounds without a hit are left out; they make up all but 15% or so of the library.
SARS PLpro yeast – blocks SARS-CoV papain-like protease in a yeast assay; 330,000 tested, 0.19% active; S. cerevisiae expressing SARS-CoV PLpro, growth rescue; Potency, µM (top dose mostly 32.9 µM), for the others: at the highest dose activity, positive = growth rescue, hits mostly activators; calls by dose curve; further: potency means the concentration at half of the fitted maximal effect; 0% is about no effect; nearly all actives have a fitted effect of over 55% in size
HCMV antiviral – inhibitors of human cytomegalovirus | HFF cells, HCMV-luciferase reporter, 72 h; active compounds read low | activity change, negative = inhibition, % at 57.5 µM | 410,000 tested, 4.5% active | AID 1259415; in the data active means activity change below about -60%; inconclusive means no clear call, values can overlap the other calls; inactive means above about -39%; further: on the % scale 0 is the no-effect control and ±100 the full control effect
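Steps: HFFs plated, 16 h 37C; compounds added; HCMV-luciferase added to MOI 1 PFU/cell; 72 h 37C; OneGlo reagent, 5 min room temperature; luminescence read, normalized to controls.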
Pf growth 96h – P. falciparum growth inhibition at 96 hour, primary screen for plastid delayed-death inhibitors | AID 504834 | P. falciparum luciferase reporter growth, 96 h | Potency, µM (doses to about 28.7 µM), inactives show at the highest dose activity change, negative = inhibition, actives largely listed as inhibitors | 320,000 tested, 6.9% active; further: potency means the concentration at half of the fitted maximal effect; on the % scale 0 is the no-effect control and ±100 the full control effect
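Luminescence readout: decreased luciferase signal marks inhibited growth of reporter-expressing P. falciparum in infected red cells (2% hematocrit, 0.05% parasitemia final), exposed to compound two generations (96 h, 37 C, 5% CO2).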
Sm TGR block – blocks Schistosoma mansoni thioredoxin glutathione reductase. purified TGR, DTNB reduction, TNB absorbance 405 nm. Q962Y6. Potency, µM (series often up to 114 µM), for inactives: at the top dose activity change, negative = inhibition, usual class: inhibitors. 360,000 tested, 3% active; further: potency means the concentration at half of the fitted maximal effect; on the % scale 0 is the no-effect control and ±100 the full control effect; nearly all actives have a fitted effect of over 60% in size
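TGR 20 nM + NADPH 100 uM (dispensed conc.), cpd preinc 15 min RT; start with NADPH (500 uM addition) then DTNB (15 mM addition). Kinetic TNB absorbance, 405 nm filter. Four-parameter Hill fit across titration.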
HCV inhibitor – inhibitors of hepatitis C virus infection | Huh7.5.1 HCVcc-Cre infection, luciferase reporter, 44 h | AID 651820 | 340,000 tested, 3.4% active | Potency, µM (top dose mostly 41.8 µM), for inactives: at the top dose activity change, negative = inhibition, usual class: inhibitors; further: potency means the concentration at half of the fitted maximal effect; on the % scale 0 is the no-effect control and ±100 the full control effect
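Infectious HCVcc-Cre (~0.5 moi) was added to cells just after compound, with cells seeded 4 h earlier at 1,000 per well. Luciferase activity after 44 h culture reported infection; substrate was incubated 15 min at room temperature before reading.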
Pf growth 48h – P. falciparum growth inhibition at 48 hours (one generation). 310,000 tested, 5.9% active. P. falciparum luciferase growth in erythrocytes, 48 h. Potency, µM (titrated, usually from 28.7 µM), for the others: top-dose activity change, negative = inhibition, hits mostly inhibitors. AID 504832; further: potency means the concentration at half of the fitted maximal effect; on the % scale 0 is the no-effect control and ±100 the full control effect
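In quantitative HTS format, infected erythrocytes bearing luciferase-reporter parasites were treated for a single generation at 37 C. Luminescence after adding detection reagent served as the growth measure.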
* = called active by the depositor; u = inconclusive; x = not tested or not shown; [ ] = remark or other dose. Unless noted, the call rests on the fitted dose curve; in most records, active means well fitted curve in the direction sought with a large enough effect; inconclusive means small, poorly fitted or top-dose-only effect, or another doubt; inactive means no such curve, though single readings can be large; an effect the other way counts as inactive or inconclusive.

SMILES	SARS PLpro yeast	HCMV antiviral	Pf growth 96h	Sm TGR block	HCV inhibitor	Pf growth 48h
Cc1ccc(S(=O)(=O)N2CCN(C(=O)CCNC(=O)c3ccccc3Cl)CC2)cc1	-5.5%	-10.2	u	-4.4%	37.2%	u
CN1COc2ccc3ccccc3c2C1	-3.3%	-37.2	-0.8%	3.98µM*	10.3%	-36.9%
O=C(Nc1cnn(Cc2ccccc2)c1)c1cc2nc(-c3ccco3)cc(C(F)(F)F)n2n1	7.5%	21.3	11.7µM*	-19.7%	u	u
COc1cc(NC(=O)c2cc3ccccc3cc2O)c(OC)cc1Cl	-1.8%	-100.6*	1.31µM*	-12.9%	10µM*	2.08µM*
Cc1cccc(C)c1OCc1cc(C(=O)NCc2ccc(Cl)s2)no1	-0.1%	0.0	10.4µM*	-1.2%	-11.8%	14.6%
O=C1S/C(=C/c2ccc(N3CCOCC3)o2)C(=O)N1Cc1ccc(F)cc1	-8.1%	-35.8	u	1µM*	u	u
Cc1cc(F)ccc1NCc1ccc([N+](=O)[O-])cc1	-1.0%	-10.0	u	5.5%	-22.4%	-15.5%
COc1ccc(N2C(=O)CN(Cc3ccc(OC)c(OC)c3)C2=S)cc1	-2.6%	-81.4*	u	2.7%	u	-8.7%
CC1=C(C#N)C(C)(C)C(C#N)=C(C)N1	x	0.7	x	x	x	x
CC(=O)NC(c1ccccc1)c1nc(-c2cccc(C(F)(F)F)c2)cs1 (stereo not drawn)	x	68.9	x	x	x	x
CC(Nc1ncnc2ccccc12)c1ccccc1 (stereo not drawn)	-7.7%	-82.4*	-35.9%	-4.0%	4.47µM*	-2.5%
CC1CCc2nc3sc4c(c3c(N)c2C1)CCCC4 (stereo not drawn)	-28.2%	28.1	336.4%	5.4%	u	-67.8%
CC(C)c1ccc(Nc2c(-c3ccccn3)nc3ccccn23)cc1	x	-87.0*	x	-4.0%	x	x
Cc1ccc(Cl)cc1NC(c1ccc(F)cc1)c1nnc(-c2ccccc2)o1 (stereo not drawn)	x	2.3	x	-10.8%	x	x
Nc1ncnc2c1ncn2[C@@H]1O[C@H](CO)[C@@H](O)[C@H]1O	1.6%	52.0	5.2%	0.8%	u	12.0%
CC(C)(C)OC(=O)CN1C(=O)S/C(=C\c2ccc(-c3cccc(C(=O)O)c3)o2)C1=O	-6.0%	x	-2.1%	28.4%	x	37.2%
COc1cc(OCc2ccccc2)c(OC)c(OCc2ccccc2)c1	x	34.3	x	x	10µM*	x
COc1ccc(CC(=O)NNC(=O)c2cc(C)oc2C)cc1OC	-0.7%	3.4	0.7%	-2.3%	-11.8%	-2.9%
O=C(O)CSC1CC(=O)N(c2ccc(Cl)cc2)C1=O (stereo not drawn)	-18.0%	34.7	33.3%	5.4%[11.4 µM]	4.6%	x
COc1ccc(S(=O)(=O)N2CCCCC2)cc1NC(=O)c1ccc(N2CCCC2=O)cc1	-3.3%	-39.2	u	-4.1%	-10.4%	9.28µM*
CCOc1cccc(/C=N/N2CCN(c3ccc(Cl)cc3)CC2)c1O	-1.0%	-94.3*	-18.7%	10.3%	u	-19.5%
Nc1ccccc1C=C1Cc2ccccc2C1=O	x	5.0	x	x	-23.0%	x
CCOC(=O)N1CCc2c(sc3c2C(=O)NC(c2ccc(N(C)C)cc2)N3)C1 (stereo not drawn)	x	-14.4	x	-9.9%	x	x
COc1ccc(OC)c(N(CC(=O)NCc2ccccc2)S(=O)(=O)c2ccc(OC)c(OC)c2)c1	1.1%	-24.0	-14.8%	25.1µM*	13.7%	-20.4%
CCCc1cc(NCCCn2ccnc2)n2nc(C)c(-c3ccccc3)c2n1	0.0%	u	0.415µM*	-15.9%	-35.9%	u
CCC[C@H]1[C@@H](NS(=O)(=O)c2c(C)cc(C)cc2C)CC[C@@]23CCCN2C(=O)CCC[C@@H]13	x	-29.8	x	x	x	x
